A short description of assay [1]: Nuclear factor erythroid 2-related factor 2/antioxidant responsive element (Nrf2/ARE) small molecule agonists: qHTS cell viability counter screen in human keratinocytes (AID 1919968; active means well fitted curve in the direction sought with a large enough effect in the repeat runs; an effect the other way counts as inactive or inconclusive; further: nearly all actives have a fitted effect of over 55% in size; further: potency means the concentration at half of the fitted maximal effect). The gist of the method: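 Cells of the KeratinoSens line were plated at 1,500 per well and left for 5 h before compound transfer from DMSO stocks. After a 23 h incubation (37 C, 5% CO2), CellTiter-Fluor was added. Signal was taken as fluorescence intensity 1 h later.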
A general note: In qHTS, concentration-response curves come from the screen itself.

Assay [2] addresses Gonadotropin-releasing hormone receptor (Homo sapiens) (UniProt P30968). Description: Human gonadotropin-releasing hormone receptor (GnRHR) small molecule agonists, calcium flux assay in GnRHR-HEK293 cells (AID 1920063). Further: nearly all actives have a fitted effect of over 35% in size. A digest of the protocol: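 Compounds dissolved in DMSO are pin-transferred onto dye-loaded GnRHR-HEK293 cells, which were seeded 18 h before at 37 C/5% CO2. Calcium signal is read as fluorescence intensity at 1 s intervals for 3 min.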
A general note: Calcium assays in cells follow changes in intracellular calcium, usually with a dye or a luminescent sensor.

In assay [3] the target is KiSS-1 receptor (Homo sapiens) (UniProt Q969F8). Description: Human kisspeptin (KISS1R) small molecule agonists, calcium flux assay in KISS1R-HEK293 cells (AID 1920064; active means well fitted curve in the direction sought with a large enough effect in the repeat runs; an effect the other way counts as inactive or inconclusive). The gist of the method: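 Cell line: HEK293, stable human KISS1R. Dye loading 1 h at 37 C after 18 h culture. Read: kinetic fluorescence, 480/540 nm, 3 min at 1 s intervals.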
KiSS-1 receptor (Homo sapiens), sequence (Q969F8 whole entry, looked up): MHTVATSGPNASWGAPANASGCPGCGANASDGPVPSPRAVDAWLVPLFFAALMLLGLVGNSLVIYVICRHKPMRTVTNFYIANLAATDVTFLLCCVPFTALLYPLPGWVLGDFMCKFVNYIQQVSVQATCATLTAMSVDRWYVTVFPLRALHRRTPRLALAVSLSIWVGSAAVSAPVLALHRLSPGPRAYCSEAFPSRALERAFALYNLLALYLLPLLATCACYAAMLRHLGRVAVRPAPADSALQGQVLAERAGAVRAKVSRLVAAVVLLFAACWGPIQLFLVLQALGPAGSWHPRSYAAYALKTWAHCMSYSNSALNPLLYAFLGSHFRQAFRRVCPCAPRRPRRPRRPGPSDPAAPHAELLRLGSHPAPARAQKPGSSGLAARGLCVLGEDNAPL
Assay [4] in a line: G protein-coupled receptor (GPCR) small molecule agonists, calcium flux assay: HEK293 wild type cell line counter screen (AID 1920065). Further: potency means the concentration at half of the fitted maximal effect. A digest of the protocol:
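Tox21 10K compounds, 15 concentrations each in triplicate, pin-transferred in DMSO onto dye-loaded cells; kinetic read at 480/540 nm for 3 min, 1 s intervals.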

Assay [5] is described as follows: p53 small molecule agonists, cell-based qHTS assay with human liver microsomes (AID 1963577).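 Further: p53 response element beta-lactamase reporter cells with liver microsomes plus NADPH.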 A digest of the protocol: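 Steps: plate p53RE-bla cells, incubate 5 h at 37 C; add compound in DMSO; add microsomes (0.5 mg/mL final) and NADPH (0.5 mg/mL final); incubate 16 h at 37 C; add LiveBLAzer, 2 h RT; read fluorescence.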
Assay [6] can be described thus: p53 small molecule agonists, cell-based qHTS assay with rat liver microsomes (AID 1963578). The gist of the method: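 Metabolic activation is supplied by rat liver microsomes with NADPH (each 0.5 mg/mL final). p53RE-bla cells incubate with compound 16 h at 37 C; reporter activity is measured by LiveBLAzer fluorescence.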
Assay [7] in a line: p53 small molecule agonists, cell-based qHTS assay with human liver microsomes: qHTS cell viability counter screen (AID 1963579). Further: nearly all actives have a fitted effect of over 45% in size. The gist of the method: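 After the 460/530 nm beta-lactamase read, CellTiter-Glo was added to the same wells and luminescence measured after 30 min at room temperature, giving viability of p53RE-bla cells treated 16 h with compounds plus microsomes and NADPH.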

Assay [8] can be described thus: p53 small molecule agonists, cell-based qHTS assay: qHTS cell viability counter screen (AID 1963581). Further: nearly all actives have a fitted effect of over 45% in size. The gist of the method: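 ATP content measured by luminescence in HCT-116 p53RE-bla cells treated 16 h at 37 C, same wells as the reporter screen.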
Assay [9] addresses 5-hydroxytryptamine receptor 2A (Homo sapiens) (UniProt P28223). The assay can be described thus: 5-hydroxytryptamine receptor 2A (HTR2A) small molecule agonists, cell-based qHTS assay (AID 1963587). Further: nearly all actives have a fitted effect of over 30% in size. A digest of the protocol: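 Kinetic calcium-flux fluorescence (2 min, 1 sec intervals) after compound addition in agonist mode. HTR2A-CHO cells were cultured 18 h, then dye-loaded 1 h at 37 C.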

In assay [10] the target is Muscarinic acetylcholine receptor M1 (Homo sapiens) (UniProt P11229). Description: Cholinergic receptor muscarinic 1 (CHRM1) small molecule antagonists, cell-based qHTS assay (AID 1963588). Further: nearly all actives have a fitted effect of over 40% in size. Further: potency means the concentration at half of the fitted maximal effect. A digest of the protocol: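 Compounds were tested at 15 concentrations in three independent runs. Dye-loaded CHRM1-CHO cells were exposed 5 min at room temperature before stimulation by acetylcholine added at 50nM. Intracellular calcium was read kinetically on FDSS for 3 min.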
Muscarinic acetylcholine receptor M1 (Homo sapiens), sequence (P11229 whole entry, looked up): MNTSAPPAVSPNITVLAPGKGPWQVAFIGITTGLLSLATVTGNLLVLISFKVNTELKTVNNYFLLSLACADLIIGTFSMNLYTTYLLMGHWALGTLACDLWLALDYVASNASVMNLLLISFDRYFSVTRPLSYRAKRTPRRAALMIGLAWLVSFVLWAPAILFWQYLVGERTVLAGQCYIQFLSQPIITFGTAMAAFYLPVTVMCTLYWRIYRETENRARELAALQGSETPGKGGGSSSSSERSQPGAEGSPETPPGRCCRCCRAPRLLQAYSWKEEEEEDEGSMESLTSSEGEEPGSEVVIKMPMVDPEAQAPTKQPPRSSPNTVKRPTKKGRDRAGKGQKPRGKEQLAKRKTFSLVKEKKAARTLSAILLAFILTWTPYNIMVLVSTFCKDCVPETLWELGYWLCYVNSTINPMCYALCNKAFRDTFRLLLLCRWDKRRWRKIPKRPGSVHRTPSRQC

The target is the same in assay [11]. Description: Cholinergic receptor muscarinic 1 (CHRM1) small molecule agonists, cell-based qHTS assay (AID 1963589). Further: nearly all actives have a fitted effect of over 35% in size. A digest of the protocol: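 Homogeneous fluorescence calcium flux, agonist mode. Human M1-expressing CHO cells; compound dosed at 15 concentrations, three independent runs; signal sampled every 1 sec.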
In assay [12] the target is D(2) dopamine receptor (Homo sapiens) (UniProt P14416). Description: Dopamine D2 receptor (DRD2) small molecule agonists, cell-based qHTS assay (AID 1963594). Further: nearly all actives have a fitted effect of over 35% in size. The gist of the method:
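cAMP accumulation in DRD2-HEK293 cells measured by HTRF after 1 h detection; compounds added 10 min before NKH477 (200nM […]) forskolin-analogue stimulation, 30 min at room temperature, with Ro20-1724 present at 0.1 mM final.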

The target is the same in assay [13]. The assay can be described thus: Dopamine D2 receptor (DRD2) small molecule antagonists, cell-based qHTS assay (AID 1963595; active means well fitted inhibition curve with a large enough effect in the signal ratio in the repeat runs, with a control signal flat; the % refers to the signal ratio). A digest of the protocol: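 Cells were plated and grown for 24 h at 37 °C. Ro20-1724 (0.1 mM final) went in first, then compound for 10 min. NKH477 (200 nM) with quinpirole (12 nM) followed for 30 min at RT, then HTRF detection reagents for 1 h.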

Assay [14] can be described thus: p53 small molecule agonists, cell-based qHTS assay with rat liver microsomes: qHTS cell viability counter screen (AID 1963580). Further: nearly all actives have a fitted effect of over 45% in size. The gist of the method: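 Cytotoxicity counter screen: intracellular ATP read by CellTiter-Glo luminescence in the p53 reporter wells. HCT-116 p53RE-bla cells were treated for 16 h at 37 C alongside rat liver microsomes and NADPH, each 0.5 mg/mL final.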

Assay [15] can be described thus: p53 small molecule agonists, cell-based qHTS assay (AID 1963582; active means well fitted activation curve with a large enough effect in the signal ratio in the repeat runs, not every such curve was filed as active; the % refers to the signal ratio). The gist of the method: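 16 h compound exposure (37 C) of p53 response element–bla cells, preceded by 5 h recovery at 37 C/5% CO2; read-out via LiveBLAzer B/G FRET substrate, 2 h RT, fluorescence intensity.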
For assay [16], the target named is 5-hydroxytryptamine receptor 2A (Homo sapiens) (UniProt P28223). Description: 5-hydroxytryptamine receptor 2A (HTR2A) small molecule antagonists, cell-based qHTS assay (AID 1963586). Further: nearly all actives have a fitted effect of over 45% in size. The gist of the method:
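CHO cells stably expressing human HTR2A were plated for 18 h at 37 C, then loaded with calcium dye for 1 h. Compounds were preincubated 5 min at room temperature before DOI (4 nM solution) was added. Kinetic fluorescence was read for 3 min.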

The nature of assay [17]: cAMP Responsive Elements (CRE) small molecule agonists, cell-based qHTS assay (AID 1963590). The gist of the method:
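HEK 293T cells stably bearing CRE-bla were plated at 2,000 cells per well and rested 18 h. Compounds, positive controls or DMSO were added for 3 h at 37 C. LiveBLAzer B/G substrate was then loaded for 2 h at room temperature.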

The nature of assay [18]: cAMP Responsive Elements (CRE) small molecule antagonists, cell-based qHTS assay (AID 1963591; active means well fitted inhibition curve with a large enough effect in the signal ratio in the repeat runs, not every such curve was filed as active; the % refers to the signal ratio). The gist of the method:
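First, CRE-bla HEK293T cells settled 18 h at 37 C. Next, compound and 0.25 uM final NKH477 were applied for 3 h. Last, LiveBLAzer B/G substrate was loaded for 2 h at room temperature.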

Assay [19] has as its target Beta-2 adrenergic receptor (Homo sapiens) (UniProt P07550). Description: Adrenergic beta2 receptor (ADRB2) small molecule antagonists, cell-based qHTS assay (AID 1963592). Further: series mostly up to about 92 µM; nearly all actives have a fitted effect of over 50% in size. A digest of the protocol: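 Assay format: CHO-ADRB2 cells, 18-20hr seeding at 37C/5% CO2, then compound plus 1nM isoproterenol agonist mix for 0.5hr RT. Homogeneous time-resolved fluorescence cAMP detection after 1hr, expressed as 665/615 nm ratio.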

The structures appear in SMILES notation. Inconclusive results are not listed. Active and inactive are the calls of the source. Unless noted, the call rests on the fitted dose curve.

D(2) dopamine receptor (Homo sapiens), sequence (P14416 whole entry, looked up): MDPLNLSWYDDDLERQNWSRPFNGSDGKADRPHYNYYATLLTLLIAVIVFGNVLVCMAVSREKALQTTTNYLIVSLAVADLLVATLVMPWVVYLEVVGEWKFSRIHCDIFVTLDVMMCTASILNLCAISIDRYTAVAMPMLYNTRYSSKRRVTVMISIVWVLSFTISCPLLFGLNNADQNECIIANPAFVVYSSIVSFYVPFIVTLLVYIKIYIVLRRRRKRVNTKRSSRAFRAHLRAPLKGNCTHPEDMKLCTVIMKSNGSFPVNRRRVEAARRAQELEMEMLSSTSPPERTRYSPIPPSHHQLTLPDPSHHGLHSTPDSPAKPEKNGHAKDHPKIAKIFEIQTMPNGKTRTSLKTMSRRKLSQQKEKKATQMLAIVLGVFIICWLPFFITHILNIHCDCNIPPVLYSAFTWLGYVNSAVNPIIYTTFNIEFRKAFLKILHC
5-hydroxytryptamine receptor 2A (Homo sapiens), sequence (P28223 whole entry, looked up): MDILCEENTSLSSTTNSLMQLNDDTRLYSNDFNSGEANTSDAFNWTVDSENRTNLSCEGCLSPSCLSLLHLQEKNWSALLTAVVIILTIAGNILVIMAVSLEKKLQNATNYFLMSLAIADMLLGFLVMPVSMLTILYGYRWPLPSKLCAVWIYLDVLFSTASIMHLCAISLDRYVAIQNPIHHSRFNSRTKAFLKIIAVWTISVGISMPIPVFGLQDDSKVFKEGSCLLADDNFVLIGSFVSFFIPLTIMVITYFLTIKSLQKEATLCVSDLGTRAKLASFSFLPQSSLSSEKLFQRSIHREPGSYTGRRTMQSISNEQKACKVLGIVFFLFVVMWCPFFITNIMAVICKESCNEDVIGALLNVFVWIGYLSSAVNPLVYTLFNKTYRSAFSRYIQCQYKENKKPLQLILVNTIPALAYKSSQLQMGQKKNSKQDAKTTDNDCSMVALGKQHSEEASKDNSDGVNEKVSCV
Beta-2 adrenergic receptor (Homo sapiens), sequence (P07550 whole entry, looked up): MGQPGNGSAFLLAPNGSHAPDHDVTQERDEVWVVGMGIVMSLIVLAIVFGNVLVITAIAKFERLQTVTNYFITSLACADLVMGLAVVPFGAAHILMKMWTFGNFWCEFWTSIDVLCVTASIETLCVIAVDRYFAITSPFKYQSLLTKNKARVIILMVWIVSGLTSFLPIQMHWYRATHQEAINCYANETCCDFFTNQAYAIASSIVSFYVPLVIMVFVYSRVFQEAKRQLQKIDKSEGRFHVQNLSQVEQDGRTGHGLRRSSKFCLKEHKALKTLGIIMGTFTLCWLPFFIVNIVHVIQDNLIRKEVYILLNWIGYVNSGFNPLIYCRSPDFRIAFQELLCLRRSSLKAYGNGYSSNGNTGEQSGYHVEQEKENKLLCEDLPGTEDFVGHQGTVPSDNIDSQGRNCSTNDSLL
Gonadotropin-releasing hormone receptor (Homo sapiens), sequence (P30968 whole entry, looked up): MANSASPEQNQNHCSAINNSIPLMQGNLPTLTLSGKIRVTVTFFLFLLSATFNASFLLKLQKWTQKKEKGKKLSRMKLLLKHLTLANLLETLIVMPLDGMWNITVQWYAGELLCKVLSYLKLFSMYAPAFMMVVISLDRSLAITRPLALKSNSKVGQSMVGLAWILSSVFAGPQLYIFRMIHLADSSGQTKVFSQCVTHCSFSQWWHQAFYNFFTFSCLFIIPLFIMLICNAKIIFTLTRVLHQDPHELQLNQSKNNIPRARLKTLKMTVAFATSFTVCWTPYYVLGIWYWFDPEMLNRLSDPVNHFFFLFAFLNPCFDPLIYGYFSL

As to `N#Cc1c(-c2ccc(Cl)cc2)[nH]c(C(F)(F)F)c1Br`, the Potency in assay [1] is 10.9 µM (active); in assay [4], 2.45 µM (active); in assay [10], 16.8 µM (active). For the same compound, the Potency result in assay [2], in assay [3], in assay [5], in assay [6], in [7] and in [8] was “inactive” each time. Further, the Potency entry in assay [9], in assay [11], in assay [12] and in assay [13] was “inactive” in each case.

On to `Cc1cc(C)nc(Nc2ccccc2)n1`, for which the Potency result in assay [1], in [2], in [3], in assay [4], in [5] and in assay [6] was “inactive” each time. In addition, the Potency entry in assay [7], in assay [14], in assay [15], in [16], in [9] and in assay [11] was “inactive” in each case. The Potency result in assay [17], in [18], in assay [19] and in assay [12] was “inactive” each time.

In the case of `O=C(NC(=O)c1cc(F)c(F)cc1Cl)Nc1cc(F)ccc1N1CCC(C(=O)O)CC1`, the Potency result in assay [1], in assay [2], in [3], in assay [4], in assay [5] and in [6] was “inactive” throughout. Further, the Potency entry in [7], in assay [14], in assay [8], in [16], in assay [9] and in [10] was “inactive” throughout. Besides, the Potency result in [11], in assay [19] and in assay [13] was “inactive” each time.

For the compound `ClC(Cl)(Cl)Cl`, the Potency result in assay [1], in [2], in assay [3], in assay [4], in assay [5] and in [6] was “inactive” each time. Also, the Potency result in assay [14], in assay [8], in [15], in assay [17], in [18] and in assay [12] was “inactive” each time. The Potency entry in assay [13] is “inactive”.

For the compound `N#CN=C1SCCN1Cc1ccc(Cl)nc1`, the Potency result in [1], in [2], in assay [3], in assay [4], in assay [5] and in assay [7] was “inactive” in each case. Further, the Potency entry in assay [14], in [15], in assay [16], in assay [9], in assay [10] and in assay [11] was “inactive” each time. For the same compound, the Potency result in [17], in assay [18], in [19] and in [13] was “inactive” each time.

Regarding `c1ccc2c(c1)CCNC2`, the Potency result in assay [1], in [2], in assay [3], in [4], in assay [5] and in assay [6] was “inactive” each time. Also, the Potency entry in [7], in assay [8], in assay [15], in assay [10], in [11] and in assay [17] was “inactive” throughout. In addition, the Potency entry in [18], in assay [19], in assay [12] and in assay [13] was “inactive” throughout.

For `O=C(Nc1ccccc1)N(Cc1ccc(Cl)cc1)C1CCCC1`, the Potency result in [1], in assay [2], in assay [3], in assay [4], in assay [5] and in [7] was “inactive” each time. Besides, the Potency result in [14], in [8], in assay [16], in [9], in [11] and in assay [19] was “inactive” each time. In addition, the Potency entry in assay [12] and in assay [13] was “inactive” each time. Besides, the Potency in assay [10] is 37.5 µM (active).

The values are drawn from PubChem BioAssay (Tox21).
